Common to all, as to assay: NCI-60 one-dose screen, 48 h (100 = growth as untreated, 0 = no growth, -100 = all killed)
Common to all, as to conditions: 10 µM unless noted

The test system of assay [1] is HCT-15 colon.
In assay [2] the test system is HT29 colon.
Assay [3] deals with SNB-75 CNS.
The test system of assay [4] is SNB-19 CNS.
Assay [5] concerns U251 CNS.
Assay [6] relates to PC-3 prostate.
Assay [7] concerns SK-MEL-5 melanoma.
Assay [8] concerns UACC-62 melanoma.
Assay [9] has as its system LOX IMVI melanoma.
Assay [10] relates to SK-MEL-28 melanoma.

Experimental findings from PubChem BioAssay (NCI) are described below.

About 83,000 compounds went through this panel and 20% of them were active in at least one assay; those are over-represented in the sample as a whole.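 Single-concentration screen, 48 h exposure, 96-well plates. Endpoint: percent growth. Below 10 = active.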 Unmarked numbers belong to inactive results. Calls of active or inactive are those of the source.

As for `CCOc1ccc(NC(=O)Nc2cc(C(C)C)ccc2C)cc1`, the growth in [1] was 83.3%; in assay [2] it was 85%; in [3], 19.5%; in assay [4], 79.5%; in [5], 28.9%; in [6], 69.3%. For the same compound, the growth in [7] was 124%; in assay [8], 80%; in assay [9] it was 71.2%; in assay [10] it was 68%.

Consider `CC(C)(c1ccc(OCC(O)CNCc2ccco2)cc1)c1ccc(OCC(O)CNCc2ccco2)cc1` (centres undefined), for which the growth is 82.8% in assay [1]; 78.5% in [2]; 80.1% in [3]; 96.4% in [4]; 70.1% in assay [5]; 75.6% in [6]. The growth in assay [7] was 91.7%; in assay [8] it was 104%; in assay [9], 86.1%; in assay [10], 101%.

For `Oc1ccccc1/C=N/c1ccccn1`, the growth in assay [1] is 104%; in assay [2], 114%; in [3], 98%; in assay [4], 88%; in assay [5], 99%; in assay [6], 91.4%. The growth in [7] is 97%; in assay [8] it was 106%; in assay [9] it was 94.4%; in [10], 117%.

On to `O=C(c1cc(-c2ccc(Cl)cc2)nc2ccccc12)N1N=C(c2ccccc2)CC1c1cc(-c2ccccc2)nn1-c1ccccc1` (centres undefined), for which the growth in assay [1] was 56.7%; in [2], 98.7%; in assay [3], 69.2%; in assay [4], 77.1%; in assay [5], 63.8%; in assay [6] it was 71.3%. Also, the growth in [7] is 78.7%; in [9] it was 57%; in assay [10], 73.3%.

As for `COc1ccc(-c2nn(-c3cccc(Cl)c3)cc2-c2cc(-c3ccc(Br)cc3)[nH]c(=O)c2C#N)cc1`, the growth in assay [1] was 71.1%; in assay [2] it was 108%; in assay [3], -37.1% (active); in assay [4], 90.6%; in assay [5], 90%; in assay [6], 86%. In addition, the growth in [7] was 91%; in assay [9], 69.6%; in assay [10] it was 99.6%.

As for `COc1ccc(-c2nnc(SCC(=O)Nc3ccc(C(=O)/C=C/c4ccccc4)cc3)o2)cc1OC`, the growth in assay [1] is 94.6%; in assay [2] it was 93.4%; in [3], 92.8%; in [4], 92.2%; in assay [5], 98%; in [6] it was 100%. The growth in assay [7] was 87.1%; in [9], 85.9%.

For the compound `CCOC(=O)c1noc2c1CCc1c-2cn(Cc2ccc(OC)cc2)c1-c1cc(OC)c(OC)c(OC)c1`, the growth is 23.5% in assay [1]; 4.06% (active) in [2]; 14% in [3]; 24.4% in assay [4]; 18.4% in assay [5]; 25.3% in assay [6]. Also, the values for the growth in [7], in [9] and in assay [10] were 16.9%, 42.3% and 58.1%, respectively.

Regarding `CC(=S)Nc1ccccc1`, the growth was 99.4% in [1]; 94.3% in assay [2]; 87.3% in assay [3]; 97.8% in assay [4]; 96.2% in assay [5]; 84.9% in assay [6]. Besides, the growth in [7] is 98%; in assay [9], 91.2%; in assay [10] it was 112%.

Turning to `Clc1ccc2c(c1)nnn1c3ncccc3c(Br)c21`, the growth in assay [1] was 101%; in assay [2], 93.8%; in assay [3], -3.76% (active); in assay [4], 89%; in assay [5] it was 59.4%; in assay [6], 78.6%. Besides, the results for the growth in assay [7], in [9] and in assay [10] were 77.3%, 77.5% and 109%, respectively.

As to `C=CC(=O)Nc1cccc(Nc2nc(Nc3ccc(OCCOC(F)F)cc3)ncc2F)c1`, the growth is 22.4% in assay [1]; 33.8% in [2]; 4.93% (active) in [3]; 55.7% in [4]; 30.1% in assay [5]; 40.7% in [6]. Moreover, the growth was 79.6% in assay [7], 18% in [9] and 68% in assay [10].

In the case of `COc1ccc2c(c1)OC(N)=C(C#N)C2c1ccc(F)cc1` (centres undefined), the growth was 21.9% in assay [1]; 5.87% (active) in assay [2]; 8.49% (active) in assay [3]; 30.1% in [4]; 31.3% in assay [5]; 27.9% in assay [6]. Further, the growth was 22.6% in [7], 29.7% in assay [8], 39.1% in [9] and 65% in assay [10].

For `O=C(CSc1nnc(-c2cc3c([nH]c4ccccc43)c(-c3cccc(O)c3)n2)n1-c1ccccc1)c1ccccc1`, the growth in assay [1] was 46.3%; in assay [2] it was 64.9%; in assay [3] it was 45.8%; in assay [4], 84.2%; in [5] it was 32.9%; in assay [6] it was 40.2%. Besides, the figures for the growth in assay [7], in assay [9] and in [10] were 33.2%, 11.2% and 71.5%, respectively.

For `Cn1c(I)c(C#C[Si](C)(C)C)c(=O)[nH]c1=O`, the growth in assay [1] was -37.6% (active); in [2], -60% (active); in assay [3] it was 75.2%; in assay [4] it was 100%; in [5], 51.5%; in [6], 4.88% (active). The growth in [7] is 98.3%; in assay [9], -69.9% (active); in assay [10] it was -82% (active).

For `Nc1ncnc2c1c(-c1ccc(Oc3ccccc3)cc1)nn2C[C@@H]1SSC[C@H]1O`, the growth in [1] was 70.4%; in [2], 13.2%; in assay [3] it was 2.29% (active); in [4], 40.6%; in assay [5] it was 26.5%; in assay [6], 55.7%. Further, the growth in assay [7] was -59.6% (active); in assay [8] it was -70.4% (active); in assay [9], 10.7%; in [10], 31.4%.

On to `Cc1cc(C)c(O)c(C(=O)CC(Br)C(=O)O)c1` (centres undefined), for which the growth is 103% in assay [1]; 99.1% in assay [2]; 102% in [3]; 108% in assay [4]; 100% in assay [5]; 89.7% in assay [6]. For the same compound, the growth in [7] was 101%; in assay [9], 93.1%; in assay [10], 101%.

`Cn1c2ccccc2c2ssc(=S)c21`: the growth in assay [1] is 92.1%; in assay [2], 110%; in [3] it was 99.3%; in [4] it was 100%; in assay [5], 96.2%; in assay [6] it was 101%. For the same compound, the growth in [7] was 89.8%; in [9], 91.9%.

On to `O=C1c2ccccc2OC=C(c2ccccc2)N1CCCCNc1ccc(F)cc1`, for which the growth in assay [1] was 90.3%; in assay [2] it was 76.9%; in assay [3], 90.7%; in [4], 87.3%; in assay [5], 81.8%; in [6] it was 47.2%. Also, the growth is 94.3% in assay [7], 86.1% in [9] and 104% in assay [10].

Consider `Cc1c(F)cccc1NC(=O)c1sc2nc3c(cc2c1N)CCCCC3`, for which the growth in assay [1] was 28.5%; in assay [2] it was 15.6%; in assay [3] it was 76.2%; in assay [4], 53.9%; in [5] it was 56.3%; in assay [6] it was 70.7%. Moreover, the growth is 39.2% in [7], 50.4% in [9] and 68.7% in assay [10].

Take `O=c1cc(Cl)[nH]c(=O)[nH]1`: the growth in assay [1] is 107%; in assay [2] it was 83.6%; in assay [3], 100%; in [4] it was 107%; in [5], 97.5%; in assay [6] it was 98.4%. Moreover, the growth in [7] was 101%; in assay [8] it was 86.3%; in assay [9], 101%; in assay [10], 105%.

`Nc1ncnc2c1c(C(F)(F)F)cn2[C@@H]1O[C@H](CO)[C@@H](O)[C@H]1O`: the growth in assay [1] is 4.22% (active); in [2] it was 1.42% (active); in [3], -35.1% (active); in assay [4], 14.6%; in assay [5], 3.73% (active); in [6] it was 12.1%. Further, the growth in [7] is -32.1% (active); in assay [8] it was -38.6% (active); in [9] it was 6.25% (active); in [10], 1.5% (active).

With `CC(C)Cn1cnc2c3ccccc3nc(NCn3nc(-c4cc(Cl)cc(Cl)c4Cl)oc3=S)c21`, the growth in assay [1] is 106%; in assay [2], 98.5%; in assay [3], 90%; in assay [4], 111%; in assay [5], 99%; in [6] it was 86.2%. Further, the values for the growth in assay [7], in assay [9] and in [10] were 85.3%, 86.7% and 110%, respectively.

Consider `O=C(O)c1ccc(-c2nn(-c3ccc(C(=O)O)cc3)cc2/C=N/Nc2c(F)c(F)cc(F)c2F)cc1`, for which the growth in assay [1] was 107%; in assay [2] it was 99.6%; in assay [3], 105%; in assay [4], 110%; in [5] it was 104%; in assay [6] it was 101%. The growth is 107% in assay [7], 100% in assay [9] and 104% in assay [10].

Turning to `CCOC(=O)c1[nH]c(-c2ccc(Cl)cc2)cc1-c1cccnc1`, the growth was 21.8% in assay [1]; 6.32% (active) in [2]; -1.8% (active) in [3]; 52.9% in assay [4]; 20.8% in assay [5]; 14% in [6]. Moreover, the growth in [7] was 27.1%; in assay [8], 38.8%; in assay [9], 48.5%; in assay [10] it was 47.8%.

Take `Cc1cc(-c2ccccc2)nc2ccccc12`: the growth is 97.5% in [1]; 113% in assay [2]; 86.9% in assay [3]; 101% in assay [4]; 97.4% in assay [5]; 99.8% in [6]. In addition, the growth in [7] was 95%; in assay [8] it was 95.7%; in assay [9], 98.5%; in [10], 114%.

`O=C1C(SCCO)=C(SCCO)C(=O)N1c1ccc(-c2ccccc2)cc1`: the growth was -21.6% (active) in [1]; 70.2% in assay [2]; 71.9% in assay [3]; 106% in [4]; 60.2% in assay [5]; 93.3% in assay [6]. Moreover, the growth in assay [7] is 103%; in assay [9], -45% (active); in assay [10], -66.7% (active).

In the case of `COc1cc2c(cc1OCCCCC(=O)Nc1ccc(-c3nc4ccccc4s3)cc1)N=C[C@@H]1CCCN1C2=O`, the growth in [1] is 10.6%; in assay [2], -9.12% (active); in assay [3] it was -67.7% (active); in [4] it was 14.1%; in assay [5] it was 7.5% (active); in assay [6], -4.92% (active). For the same compound, the growth is -99.3% (active) in assay [7], 1.99% (active) in assay [9] and -44% (active) in assay [10].

As to `O=C(O)c1cn(C2CC2)c2cc(N3CCN(C(=O)CSc4nc(NS(=O)(=O)c5ccccc5)cc(=O)[nH]4)CC3)c(F)cc2c1=O`, the growth in [1] is 94.9%; in [2], 119%; in assay [3], 98.8%; in assay [4], 99.3%; in assay [5], 97.7%; in assay [6], 85%. The growth in [7] is 94.6%; in assay [9] it was 90.9%; in assay [10], 98%.

Regarding `C=C1C(=O)O[C@H]2[C@H]1CC/C(COC(=O)c1ccc(C#N)cc1)=C\CC[C@@]1(C)O[C@@H]21`, the growth is -7.25% (active) in [1]; -4.64% (active) in [2]; 77.3% in assay [3]; 47.7% in [4]; 40.6% in [5]; 50.6% in assay [6]. Besides, the growth in assay [7] is 42.9%; in assay [8], -25.2% (active); in [9], -81.4% (active); in [10] it was 3.18% (active).

`O=C(N/N=C1\SCC(=O)N1c1ccccc1)c1cc(-c2cc3ccccc3o2)nn1-c1ccccc1`: the growth in assay [1] was 106%; in assay [2], 107%; in [3] it was 101%; in [4] it was 104%; in assay [5], 103%; in [6], 86.9%. The values for the growth in assay [7], in assay [9] and in [10] were 101%, 107% and 110%, respectively.
